Measured values taken from PubChem BioAssay (NCATS).
Inconclusive results are not listed. Calls of active or inactive are those of the source. Calls follow the shape of the dose curve; as a rule, active = well fitted curve in the direction sought with a large enough effect; inconclusive = small, poorly fitted or top-dose-only effect, or another doubt; inactive = no such curve, though single readings can be large; an effect the other way counts as inactive or inconclusive.

Key:
[1] = Quantitative High-Throughput drug screen in 47 multiple myeloma cell lines against the NCATS MIPE library collection: H1112_PLB cell viability assay (AID 1918967; also: nearly all actives have a fitted effect of over 30% in size)
Procedure, shortened: (§1)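 Relative luminescence from CellTiter-Glo served as the viability signal, referenced to DMSO-treated (100%) and cell-free medium (0%) controls. Treatment lasted 48 hours at 37C with 500 cells per well.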

[2] = Quantitative High-Throughput drug screen in 47 multiple myeloma cell lines against the NCATS MIPE library collection: Karpas25_ECACC cell viability assay (AID 1918968; also: nearly all actives have a fitted effect of over 35% in size)
Procedure, shortened: as §1

[3] = Quantitative High-Throughput drug screen in 47 multiple myeloma cell lines against the NCATS MIPE library collection: KMS27_JCRB cell viability assay (AID 1918970); also: nearly all actives have a fitted effect of over 30% in size
Procedure, shortened: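 CellTiter-Glo luminescence after 48 h drug exposure at 37 °C; 500 cells/well, 1536-well format, pin-tool compound addition; DMSO = 100%, media-only = 0% viability.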

[4] = Quantitative High-Throughput drug screen in 47 multiple myeloma cell lines against the NCATS MIPE library collection: KMS12BM_JCRB cell viability assay (AID 1918971); also: nearly all actives have a fitted effect of over 35% in size
Procedure, shortened: (§2)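 Myeloma cells (500 per well) were exposed to MIPE 4.0 compounds by pin transfer and incubated 48 hours at 37C, 5% CO2. Viability was read as ATP by CellTiter-Glo luminescence, normalised to DMSO (100%) and media-only (0%) wells.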

[5] = Quantitative High-Throughput drug screen in 47 multiple myeloma cell lines against the NCATS MIPE library collection: KMS12PE_JCRB cell viability assay (AID 1918972); also: nearly all actives have a fitted effect of over 30% in size
Procedure, shortened: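 Viability readout: CellTiter-Glo luminescence following 5 min room-temperature incubation with reagent. Prior exposure: 48 h, 37C, humidified 5% CO2, 500 cells per well.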

[6] = Quantitative High-Throughput drug screen in 47 multiple myeloma cell lines against the NCATS MIPE library collection: KMS26_JCRB cell viability assay (AID 1918975); also: nearly all actives have a fitted effect of over 45% in size
Procedure, shortened: as §2

[7] = Quantitative High-Throughput drug screen in 47 multiple myeloma cell lines against the NCATS MIPE library collection: MMM1_PLB cell viability assay (AID 1918976); also: nearly all actives have a fitted effect of over 35% in size
Procedure, shortened: (§3)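 Cells were exposed to library compounds for 48 hours, after which ATP was measured by CellTiter-Glo. Signal was taken as median relative luminescence units.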

[8] = Quantitative High-Throughput drug screen in 47 multiple myeloma cell lines against the NCATS MIPE library collection: MOLP8_DSMZ cell viability assay (AID 1918977); also: nearly all actives have a fitted effect of over 45% in size
Procedure, shortened: as §3

[9] = Quantitative High-Throughput drug screen in 47 multiple myeloma cell lines against the NCATS MIPE library collection: NCIH929_DSMZ cell viability assay (AID 1918978); also: nearly all actives have a fitted effect of over 35% in size
Procedure, shortened: as §3

[10] = Quantitative High-Throughput drug screen in 47 multiple myeloma cell lines against the NCATS MIPE library collection: OCIMY1_PLB cell viability assay (AID 1918979); also: nearly all actives have a fitted effect of over 35% in size
Procedure, shortened: as §3

[11] = Quantitative High-Throughput drug screen in 47 multiple myeloma cell lines against the NCATS MIPE library collection: MM1S_ATCC cell viability assay (AID 1918980); also: nearly all actives have a fitted effect of over 45% in size
Procedure, shortened: as §3

[12] = Quantitative High-Throughput drug screen in 47 multiple myeloma cell lines against the NCATS MIPE library collection: MM1R_ATCC cell viability assay (AID 1918981); also: nearly all actives have a fitted effect of over 35% in size
Procedure, shortened: as §3

[13] = Quantitative High-Throughput drug screen in 47 multiple myeloma cell lines against the NCATS MIPE library collection: KMS28PE_JCRB cell viability assay (AID 1918983); also: nearly all actives have a fitted effect of over 35% in size
Procedure, shortened: as §3

[14] = Quantitative High-Throughput drug screen in 47 multiple myeloma cell lines against the NCATS MIPE library collection: L363_DSMZ cell viability assay (AID 1918984); also: nearly all actives have a fitted effect of over 40% in size
Procedure, shortened: as §3

[15] = Quantitative High-Throughput drug screen in 47 multiple myeloma cell lines against the NCATS MIPE library collection: KMS34_JCRB cell viability assay (AID 1918985); also: nearly all actives have a fitted effect of over 40% in size
Procedure, shortened: as §3

[16] = Quantitative High-Throughput drug screen in 47 multiple myeloma cell lines against the NCATS MIPE library collection: OCIMY5_PLB cell viability assay (AID 1918988); also: nearly all actives have a fitted effect of over 65% in size
Procedure, shortened: as §3

[17] = Quantitative High-Throughput drug screen in 47 multiple myeloma cell lines against the NCATS MIPE library collection: KMS21BM_JCRB cell viability assay (AID 1918974); conditions: ATP luminescence, 48 h; viability: at 45.8 µM (top of the series)
Procedure, shortened: as §1

[18] = Quantitative High-Throughput drug screen in 47 multiple myeloma cell lines against the NCATS MIPE library collection: KMS20_JCRB cell viability assay (AID 1918973); also: nearly all actives have a fitted effect of over 45% in size
Procedure, shortened: as §1

[19] = Quantitative High-Throughput drug screen in 47 multiple myeloma cell lines against the NCATS MIPE library collection: LP1_DSMZ cell viability assay (AID 1918982); also: nearly all actives have a fitted effect of over 35% in size
Procedure, shortened: as §3

Measured: Potency
Potency is read from the fitted curve at half-maximal effect.

Oc1c(Cl)cc(Cl)c2cccnc12
active: [1] 11.8 µM | [2] 9.35 µM | [3] 16.6 µM | [4] 4.69 µM | [5] 14.8 µM | [6] 14.8 µM | [7] 16.6 µM | [8] 11.8 µM | [9] 10.5 µM | [10] 18.7 µM | [11] 7.43 µM | [12] 11.8 µM | [13] 20.9 µM | [14] 9.35 µM | [15] 16.6 µM | [16] 6.62 µM

CCCCc1oc2ccc(NS(C)(=O)=O)cc2c1C(=O)c1ccc(OCCCN(CCCC)CCCC)cc1
active: [1] 18.7 µM | [2] 16.6 µM | [3] 14.8 µM | [5] 9.35 µM | [6] 14.8 µM | [7] 7.43 µM | [8] 16.6 µM | [9] 18.7 µM | [10] 20.9 µM | [11] 20.9 µM | [12] 14.8 µM | [13] 20.9 µM | [14] 8.33 µM | [16] 4.69 µM

CNNCc1ccc(C(=O)NC(C)C)cc1
inactive: [1] | [3] | [5] | [9] | [10]
active: [2] 5.26 µM | [17] 2.35 µM | [6] 18.7 µM | [7] 8.33 µM | [12] 11.8 µM | [13] 13.2 µM | [16] 16.6 µM

CCCCOc1ccc(CC(=O)NO)cc1
active: [1] 8.33 µM | [2] 6.62 µM | [3] 33.2 µM | [5] 23.5 µM | [18] 16.6 µM | [17] 14.8 µM | [7] 13.2 µM | [11] 2.64 µM | [12] 8.33 µM | [13] 20.9 µM | [14] 18.7 µM | [16] 9.35 µM

CCN[C@H]1C[C@H](C)S(=O)(=O)c2sc(S(N)(=O)=O)cc21
not listed: [4] | [6] | [7] | [11] | [14] | [17]
inactive: all other assays above

CCc1c2c(nc3ccc(OC(=O)N4CCC(N5CCCCC5)CC4)cc13)-c1cc3c(c(=O)n1C2)COC(=O)[C@]3(O)CC
active: [1] 1.32 µM | [2] 2.64 µM | [5] 0.526 µM | [7] 0.935 µM | [8] 0.148 µM | [9] 16.6 µM | [11] 1.32 µM | [12] 1.05 µM | [19] 0.59 µM | [13] 1.87 µM | [15] 1.18 µM | [16] 1.48 µM

NC(=O)c1ccc2[nH]ccc2c1
inactive: [1] | [2] | [4] | [5] | [6] | [9] | [10] | [13] | [15]

O=c1oc2c(O)c(O)cc3c(=O)oc4c(O)c(O)cc1c4c23
inactive: [1] | [2] | [3] | [5] | [9] | [10] | [12] | [13]

CCOCC(O)COc1ccc(NC(=O)CC[S+](C)C)cc1 (stereo not drawn)
inactive: [1] | [2] | [3] | [18] | [8] | [9] | [12] | [13] | [15] | [16]

Cc1oc(=O)oc1CN1CCN(c2cc3c(cc2F)c(=O)c(C(=O)O)c2n3C(C)S2)CC1 (stereo not drawn)
inactive: [1] | [2] | [3] | [5] | [9] | [10] | [12]

CN1CCN(c2c(F)cc3c(=O)c(C(=O)O)cn(CCF)c3c2F)CC1
inactive: [1] | [2] | [3] | [5] | [8] | [9] | [12] | [19] | [13]

CCn1cc(C(=O)O)c(=O)c2cc(F)c(N3CCN(C)CC3)cc21
active: [14] 5.26 µM
not listed: [4] | [6] | [7] | [10] | [11] | [17] | [18]
inactive: all other assays above

N[C@@H](Cc1ccc(O)c(O)c1)C(=O)O
inactive: [1] | [2] | [5] | [9] | [19]

CCOc1cc(N)c(Cl)cc1C(=O)NCC1CN(Cc2ccc(F)cc2)CCO1 (stereo not drawn)
not listed: [4] | [6] | [7] | [11] | [14] | [17] | [18]
inactive: all other assays above

CCCc1cc(C(N)=S)ccn1
not listed: [4] | [6] | [7] | [11] | [14] | [17] | [18]
inactive: all other assays above

COc1ccc2c(c1)c(CC(=O)OCC(=O)O)c(C)n2C(=O)c1ccc(Cl)cc1
inactive: [1] | [2] | [4] | [5] | [8] | [9] | [10] | [13] | [14] | [15]
active: [7] 4.18 µM

OC(Cn1cncn1)(Cn1cncn1)c1ccc(F)cc1F
inactive: [1] | [2] | [5] | [9] | [10] | [13] | [16]
active: [7] 10.5 µM

Nc1ccc(S(=O)(=O)Nc2ccccn2)cc1
not listed: [2] | [4] | [6] | [7] | [11] | [14] | [16] | [18]
inactive: all other assays above
